We go through 13 compounds from ChEMBL document CHEMBL1157539, “Thousands of chemical starting points for antimalarial lead identification” (Nature, 2010).

The assay relates to HepG2. Description: GSK_TCMDC: Percent inhibition of human HepG2 cell line. Test compounds present at 10uM. The assay is classed as functional.
With `Cc1nc(C)c(CC(=O)Nc2ccc(-c3ccc(-c4nc5cc(C(F)(F)F)ccc5[nH]4)s3)cc2)s1`, the Inhibition (usually the relative decrease from the control value, in per cent) amounted to 57%.

`Cc1c(CNCCCNc2cc(=O)c3ccccc3[nH]2)sc(/C=N/O)c1Br.Cl` showed an Inhibition of 0%. Under `Cc1cccc2nc(-c3ccc(-c4ccc(CN5CCN(CCN6CCOCC6)CC5)cc4)s3)[nH]c12.O=C(O)C(F)(F)F` stands 41%.

In turn, `CS(=O)(=O)n1c(CN2CCN(c3ncc(C(F)(F)F)cc3Cl)CC2)nc2ccccc21` showed an Inhibition of 0%. Consider `COc1cc2nccc(Nc3ccc(OCc4ccc(NC(C)=O)cc4)cc3)c2cc1OC.Cl`, for which the Inhibition was found to be 24%. `O=C(c1ccc(Cl)cc1Cl)N1CCCC(C(F)(F)F)C1` (stereo not drawn) gave an Inhibition of 6%. In turn, `CN(CCN)Cc1cccc(-c2cccc(-c3nc4cc(C(F)(F)F)ccc4[nH]3)c2)c1.O=C(O)C(F)(F)F` showed an Inhibition of 22%. Turning to `COc1cc(C(=O)N2CCOC(CCN3CCC4c5ccccc5CC43)(c3ccc(Cl)c(Cl)c3)C2)cc(OC)c1OC` (stereo not drawn), the Inhibition was 32%. As for `Cc1cc(N[C@@H](Cc2ccccc2)C(=O)NCCOc2ccccc2)nc(NCCc2ccccc2)n1.O=C(O)C(F)(F)F`, the figure is 12%; as for `Br.CC1(C)NC(N)=NC(=N)N1OCCCOc1ccc(N)cc1`, 66%.

On to `CC(Cc1ccc(C(=O)OCCOC(=O)c2ccc(CC(C)NCC(O)c3cccc(C(F)(F)F)c3)cc2)cc1)NCC(O)c1cccc(C(F)(F)F)c1` (stereo not drawn), for which the Inhibition came out at 10%.

The compound `Cc1cccc(CN2CCN(c3ncc(C(=O)NC4CC4)cc3Cl)CC2)c1.O=C(O)C(F)(F)F` showed an Inhibition of 2%. As for `Cc1cc(C(=O)Nc2ccc3c(c2)CCN3C2CCN(Cc3cccc4cc[nH]c34)C2)no1` (stereo not drawn), the figure is 0%.
